The values below come from PubChem BioAssay.

Unmarked numbers belong to inactive results.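 The calls were made as follows: active = viability at or below 10% of carrier control in both of two separate runs; inconclusive = viability at or below 10% in only one of the two runs; inactive = the rest.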

The test can be described thus: reduced viability of SK-BR-3 breast cancer cells – cell-based, 24 h, human, pilot screen (AID 572).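 Also: compound exposure lasted between 18 and 24 h rather than exactly 24 h; 100% = carrier-treated control wells.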 The conditions noted are these: SK-BR-3 viability, CellTiter-Glo luminescence, at 10 µM, stronger effect = lower value.
What is called viability is a read-out of living cells in per cent, often relative to untreated cells. Regarding `O=C1c2ccccc2C(=O)N1Cc1nc2ccccc2c(=O)n1CCN1CCOCC1`, the viability is 97.5%.

Regarding `Nc1c(C(=O)NCCc2ccccc2)nnn1Cc1ccccc1`, the viability is 108%.

For the molecule `CC1/C(=N/O)C(CN(C)C)C2CC1C2(C)C` (stereo not given), the viability was 107%.

On to `Nc1cc(-c2ccccc2)ccc1O`, for which the viability is 100%.

As to `CCOC(=O)c1c(C)[nH]c(C=Nc2ccccc2)c1O`, the viability is 94%.

With `O=C(COc1nnc2ccccn12)N1CCN(S(=O)(=O)c2ccccc2)CC1`, the viability was 107%.

Regarding `O=C(Nc1ccc2nc(-c3cccs3)[nH]c2c1)c1ccco1`, the viability was 108%.

With `COC(=O)c1ccccc1NC(=O)CC(NCc1ccccc1)C(=O)O` (stereo not given), the viability was 102%.

Regarding `CCOC(=O)c1oc2ccccc2c1CSc1nnnn1-c1ccc(OC)cc1`, the viability was 82.5%.

In the case of `CC1(C)CC(=O)C2=C(C1)OC(=O)C2(NC(=O)c1cccs1)C(F)(F)F` (stereo not given), the viability was 102%.

With `CCc1ccc(CNCc2cccnc2)cc1`, the viability is 91%.

For the molecule `CCOC(=O)C1CCN(C(=O)C2CCN(S(=O)(=O)c3cc(Cl)ccc3Cl)CC2)CC1`, the viability is 92%.

Take `Cc1cnc(-c2nnc(N(C)C(=O)C3CCOC3)s2)cn1` (stereo not given): the viability was 90.5%.

Regarding `CN1/C(=C\C(=O)C(F)F)C(C)(C)c2ccccc21`, the viability is 90%.

For `Nc1cc(CN2C(=O)c3ccccc3C2=O)cc(Cl)c1O`, the viability is 102%.

As for `COCc1nnc(NC(=O)CCCOc2ccccc2)s1`, the viability was 107%.

On to `CCCN(CCC)S(=O)(=O)c1ccc(NS(C)(=O)=O)cc1`, for which the viability is 110%.

In the case of `Cc1nnc2n(-c3ccccc3)c(=O)c3c4c(sc3n12)CCCC4`, the viability is 79.5%.

Take `COC(=O)c1ccccc1NC(=O)C1CC(=O)N(c2ccc(F)cc2)C1` (stereo not given): the viability was 121%.

In the case of `O=C(CCc1ccccc1)Nc1ccncc1`, the viability was 110%.

As for `CN(CC(=O)Nc1nccs1)S(=O)(=O)c1ccc(F)cc1`, the viability is 82%.

For the molecule `COc1cccc(-c2nc(CSCC(=O)N3CCc4ccccc43)c(C)o2)c1`, the viability was 82.5%.

`CCCC(=O)Nc1nnc(CC(=O)OCC)s1`: the viability is 111%.

Regarding `COc1ccc(N2CCN(C(c3cccs3)C(C)NC(=O)c3ccco3)CC2)cc1` (stereo not given), the viability was 90%.

As to `O=C(CSc1ncccn1)NCc1ccccc1`, the viability was 94%.

For the molecule `Cc1ccc(-c2[nH]nc3c2C(c2ccc(OC(=O)N4CCOCC4)cc2)C(C#N)=C(N)O3)cc1` (stereo not given), the viability is 89%.

As for `O=C(Nc1ccccc1)N(O)c1ccc(Cl)cc1`, the viability was 93%.

For `CCCCCC(=O)N1CC2(CC)CN(C(=O)CCCCC)CC(CC)(C1)C2=O`, the viability is 89%.

Consider `Cc1cc(NC(=O)C23CCC(C)(c4nc5cc(Cl)c(Cl)cc5nc42)C3(C)C)no1` (stereo not given), for which the viability is 124%.

As for `CCOC(=O)CSc1nnc(Cn2nnc(-c3ccccc3)n2)n1CC`, the viability is 95.5%.

Turning to `O=C(COC(=O)c1ccc(Br)o1)Nc1ccc(S(=O)(=O)N2CCCC2)cc1`, the viability is 80%.

For the molecule `Cc1cccc(-n2c(O)c(C=Nc3ccccc3N)c(=O)[nH]c2=O)c1`, the viability was 108%.

In the case of `Cn1c(-c2ccccc2)cc(=O)c2ccccc21`, the viability was 98.5%.

Consider `COc1cc(S(=O)(=O)NC2CCCCC2)ccc1Cl`, for which the viability was 94.5%.

With `c1ccc(Cn2nnnc2CN2CCN(c3ncccn3)CC2)cc1`, the viability is 99%.

For `CS(=O)(=O)N(CC(=O)O)c1cccc(Cl)c1`, the viability is 95%.

For `O=S1(=O)CC(N2CCOCC2)c2ccccc21` (stereo not given), the viability is 95%.

Take `C=CCn1cc(C(=O)NCCOC)c(=O)c2cc(S(=O)(=O)N(CC)CC)ccc21`: the viability is 98.5%.

As to `Cc1ccc(C(=O)OCC(=O)c2ccc(Cl)s2)s1`, the viability is 93.5%.

Take `CCOC(=O)/N=C(/NC(=O)Nc1ccc(C(=O)OCC)cc1)OC`: the viability is 99.5%.
